{"source": "the supplement of paper PMC8253809", "data": [{"system": "HGGX6 (H3.3 G34R paediatric high-grade glioma line)", "experiment": "growth inhibition (% activity, log2 RLU normalised to DMSO / staurosporine); higher = more growth inhibition", "conditions": "33 µM", "outline": "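Cells (pHGG lines and H9-derived neural stem cells) were plated on Geltrex-coated 384-well plates and exposed to approved drugs at a single final concentration of about 33 μM, in triplicate, for 7 days at 37 °C, 5% CO2. Log2-transformed CellTiter-Glo luminescence was normalised per plate to % activity between solvent and positive control wells, and the growth-inhibition value is the median over replicates.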", "units": {"growth inhibition": "%"}, "values": [{"compound": "CCCNC(C)C(=O)Nc1ccccc1C", "note": "(stereo unspecified)", "growth inhibition": -0.0141}, {"compound": "NS(=O)(=O)c1cc2c(cc1Cl)NCNS2(=O)=O", "growth inhibition": -0.432}, {"compound": "CCCNC(C)C(=O)Nc1c(C)csc1C(=O)OC", "note": "(stereo unspecified)", "growth inhibition": 1.44}, {"compound": "C[C@@H](O)[C@H]1C(=O)N2C(C(=O)O)=C(S[C@@H]3CN[C@H](C(=O)N(C)C)C3)[C@H](C)[C@H]12", "growth inhibition": -3.05}, {"compound": "O=C(O)c1cc(/N=N/c2ccc(S(=O)(=O)Nc3ccccn3)cc2)ccc1O", "growth inhibition": 1.04}, {"compound": "CN1C(CCl)Nc2cc(Cl)c(S(N)(=O)=O)cc2S1(=O)=O", "note": "(stereo unspecified)", "growth inhibition": 3.08}, {"compound": "COc1ccc2cc1Oc1ccc(cc1)C[C@H]1c3c(cc4c(c3Oc3cc5c(cc3OC)CCN(C)[C@@H]5C2)OCO4)CCN1C", "growth inhibition": 0.797}, {"compound": "CCN1CCN(C(=O)N[C@@H](C(=O)N[C@@H]2C(=O)N3[C@@H]2SC(C)(C)[C@@H]3C(=O)O)c2ccccc2)C(=O)C1=O", "growth inhibition": 0.186}, {"compound": "COc1ccc(C2C(=O)c3ccccc3C2=O)cc1", "growth inhibition": 1.25}, {"compound": "[Na+].[Na+].[Na+].[O]=[V]([O-])([O-])[O-]", "growth inhibition": -0.94}, {"compound": "Cc1noc(NS(=O)(=O)c2ccc(N)cc2)c1C", "growth inhibition": -1.61}, {"compound": "N#C[C@@H]1CCCN1C(=O)CNC12CC3CC(CC(O)(C3)C1)C2", "growth inhibition": -2.32}, {"compound": "Oc1ccc(OCc2ccccc2)cc1", "growth inhibition": 1.02}, {"compound": "CN(C)c1ccc(C(=C2C=CC(=[N+](C)C)C=C2)c2ccc(N(C)C)cc2)cc1", "growth inhibition": 48.2}, {"compound": "C[C@@H](O[C@H]1OCCN(Cc2n[nH]c(=O)[nH]2)[C@H]1c1ccc(F)cc1)c1cc(C(F)(F)F)cc(C(F)(F)F)c1", "growth inhibition": 7.33}, {"compound": "Cc1c(C(=O)NN2CCCCC2)nn(-c2ccc(Cl)cc2Cl)c1-c1ccc(Cl)cc1", "growth inhibition": -2.08}]}]}
